Only some compounds are listed: those with a hit (about 8.3% of all), similar ones and a draw of the others.
HCV inh: qHTS Assay for Inhibitors of Hepatitis C Virus (HCV) | 3.4% of 340,000 active | Potency, µM (top dose mostly 41.8 µM), inactives show top-dose activity change, negative = inhibition, usual class: inhibitors | Huh7.5.1 HCVcc-Cre infection, luciferase reporter, 44 h; further: potency means the concentration at half of the fitted maximal effect
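Compounds are dispensed onto cells plated 4 h earlier at 1,000 per well, with HCVcc-Cre virus (about 0.5 moi) added next. Following 44 h of culture, luminescent signal is measured for 15 sec after 15 min with substrate at room temperature.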
HCMV inh: qHTS Assay for inhibitors of the human cytomegalovirus (HCMV); AID 1259415, 2018; 4.5% of 410,000 active; activity change, negative = inhibition, % at 57.5 µM; HFF cells, HCMV-luciferase reporter, 72 h; stronger effect = lower value; in the data active means activity change below about -60%; inconclusive means no clear call, values can overlap the other calls; inactive means above about -39%
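After 16 h attachment at 37C, HFF cells received test compound and HCMV-luciferase (1 PFU/cell); reporter luminescence read 72 h later, data normalized against buffer-only and known inhibitor Salinomycin.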
LASV entry inh: qHTS for Inhibitors of binding or entry into cells for Lassa Virus; AID 540256, 2011; Lassa virus pseudotype entry inhibition, cell reporter; 1.2% of 300,000 active; Potency, µM (series often up to 37.9 µM), for inactives: top-dose activity change, negative = inhibition, hits mostly inhibitors; calls by dose curve; tested in HEK293 cells; further: potency means the concentration at half of the fitted maximal effect; nearly all actives have a fitted effect of over 50% in size
FMDV inh: High Throughput Screening for Foot and Mouth Disease Virus Antivirals; FMDV antiviral cell-based qHTS; Potency, µM (top dose mostly 57.9 µM), for the others: top-dose activity change, negative = inhibition, actives largely listed as inhibitors; 1.2% of 410,000 active; AID 1159524, 2015; calls by dose curve; tested in HEK293T cells; further: read-out not given here; potency means the concentration at half of the fitted maximal effect; nearly all actives have a fitted effect of over 45% in size
MARV entry inh: qHTS for inhibitors of binding or entry into cells for Marburg Virus | Marburg virus pseudotyped entry inhibition, cell reporter | Potency, µM (doses to about 37.8 µM), for the others: top-dose activity change, negative = inhibition, hits mostly inhibitors | 1.8% of 300,000 active; calls by dose curve; tested in HEK293 cells; further: potency means the concentration at half of the fitted maximal effect
Giardia FBPA inh: qHTS Assay for Inhibitors of Fructose-1,6-bisphosphate Aldolase from Giardia Lamblia | Potency, µM (series often up to 59.6 µM), inactives show at the top dose activity, negative = inhibition, actives largely listed as inhibitors | A8B2U2 | purified Giardia FBPA | 0.71% of 290,000 active; further: potency means the concentration at half of the fitted maximal effect; nearly all actives have a fitted effect of over 55% in size
Target sequence (A8B2U2 whole entry, looked up): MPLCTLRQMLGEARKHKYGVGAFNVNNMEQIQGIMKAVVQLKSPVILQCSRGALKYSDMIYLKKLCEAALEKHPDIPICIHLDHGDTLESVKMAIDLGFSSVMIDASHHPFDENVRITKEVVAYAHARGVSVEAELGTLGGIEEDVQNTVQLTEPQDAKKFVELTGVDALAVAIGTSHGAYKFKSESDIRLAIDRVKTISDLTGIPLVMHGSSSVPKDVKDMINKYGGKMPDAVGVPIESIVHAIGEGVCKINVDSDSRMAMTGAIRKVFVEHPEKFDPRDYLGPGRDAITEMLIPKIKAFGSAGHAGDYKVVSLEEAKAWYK
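40 nM FBPA preincubated 10 min at RT with compound (up to 57.5 uM final), then substrate plus GAPDH/TPI/NAD/arsenate coupling and diaphorase/resazurin added. Fluorescence read after 20 min at RT, 525/598 nm.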
* marks the source's active call; other numbers are inactive results; ? = inconclusive; · = no result given; + = active, no number; [ ] = another dose, or the depositor's remark. Unless noted, the call rests on the fitted dose curve; in most records, active means well fitted curve in the direction sought with a large enough effect; inconclusive means small, poorly fitted or top-dose-only effect, or another doubt; inactive means no such curve, though single readings can be large; an effect the other way counts as inactive or inconclusive. On the % scale 0 is the no-effect control and ±100 the full control effect.

SMILES	HCV inh	HCMV inh	LASV entry inh	FMDV inh	MARV entry inh	Giardia FBPA inh
CSc1ccc(CN(C)C(=O)c2cc(=O)[nH]c3ccccc23)cc1	13%	-29	-14%	2.8µM*	0%[46.1 µM]	1%
CC(C)(O)C#Cc1ccc(C(=O)NCCN2Cc3ccccc3OC(c3ccccc3F)C2)o1 (centres undefined)	·	·	·	-10%	·	·
N#CCSc1nc2c(sc(=S)n2Cc2ccco2)c(=O)n1-c1ccc(F)cc1	?	-107*	-10%	?	?	-24%
Cc1ccc2c(c1)nnn2C1CCN(S(C)(=O)=O)CC1	-4%	15	-7%	22%	3%[46.1 µM]	6%
Cc1ccc2nc(SCC3CCCCO3)[nH]c2c1 (centres undefined)	-2%	-7	?	?	2.8µM*	-7%
O=C(NCC1Cc2cccc(-c3nccs3)c2O1)c1ccnc(Cl)c1 (centres undefined)	·	·	·	10%	·	·
CCOC(=O)Cn1c(=O)oc2cc(S(=O)(=O)N3CCN(c4ccc(Cl)cc4)CC3)ccc21	·	-18	11%[46.1 µM]	-23%	5%[46.1 µM]	·
Cn1c(=O)c2c(nc(SCCN3CCCCC3)n2Cc2ccc(Cl)cc2)n(C)c1=O	35µM*	-95*	?	-5%	?	1%
COC(=O)c1c(C(=O)OC)c2c3ccccc3cc(-c3ccccc3)n2c1C(=O)OC	·	·	·	·	-23%[14.2 µM]	·
COc1ccccc1CCN1CCCC(CN(C)CC(C)(C)CO)C1 (centres undefined)	13%	51	?	-16%	13µM*	-5%
CC(C)CO/N=C1/C[C@@H](O)[C@@H](O)[C@@H]2[C@@H]3C(=O)N(C(C)(C)C)C(=O)[C@H]3CC[C@H]12	·	·	·	·	·	5%[12.9 µM]
Cc1ccc(C(C)C)cc1OCC(=O)N/N=C/c1ccc2c(c1)OCCO2	-25%	-20	1.1µM*	?	?	0%
CC(=O)OCC1OC(Oc2cc(OC(C)=O)c3c(=O)cc(-c4ccc(OC(C)=O)cc4)oc3c2)[C@@H](OC(C)=O)C(OC(C)=O)C1OC(C)=O (some centres undefined)	·	·	·	4%	·	-15%
Cc1ccc(S(C)(=O)=O)cc1C(=O)Nc1cccc(S(=O)(=O)N2CCCCCC2)c1	?	-30	·	-19%	·	·
CCOC(=O)c1c(CSc2ccc(CC)cc2)oc2ccc(O)c(CN(C)C)c12	4µM*	-82*	?	?	4.5µM*	-11%
O=C1C(=O)N(Cc2cccc([N+](=O)[O-])c2)c2ccccc21	-2%	-39	?	-20%	11µM*	-19%
CCN(CC)C(=O)c1ccccc1NC(=O)c1cccc(S(=O)(=O)N(CC)CC)c1	26%	28	-7%	-9%	12%	1%
CC(C)[C@H]1COCCS(=O)(=O)N1Cc1ccccc1-c1cccc2c1oc1ccccc12	13µM*	-21	·	?	?	·
Cc1ccccc1Cn1cc(NS(=O)(=O)c2cn(C)nc2C)cn1	16%	-60*	·	-15%	·	·
CC(=O)OCCCNc1cc(Sc2ccc(Cl)cc2)c2nonc2c1[N+](=O)[O-]	4%	32	15%	32µM*	7%	?
CC(=O)OC[C@H]1O[C@@H](ON=C2C[C@@H](O)[C@@H](O)[C@@H]3[C@H]4C(=O)N(C5CCCCC5)C(=O)[C@@H]4CC[C@@H]23)[C@H](OC(C)=O)[C@@H](OC(C)=O)[C@H]1OC(C)=O	·	·	·	·	-25%[14.2 µM]	·
O=C(NC1=C(NC2CCS(=O)(=O)C2)C(=O)c2ccccc2C1=O)c1ccccc1 (centres undefined)	?	-99*	·	?	·	1.3µM*
COc1ccc(NC(=O)c2ccccc2SC)cc1	19%	-26	-8%[46.1 µM]	20%	22%[46.1 µM]	-10%
C1=C(CN2CCOCC2)COc2c1cccc2OC[C@@H]1CNCCO1	·	·	·	11%	·	5%
O=C1[C@H]2[C@@H]3[C@@H](O)[C@H](O)CC(=NOCc4ccccc4)[C@H]3CC[C@H]2C(=O)N1C1CCCCC1	·	·	?	·	-25%[14.2 µM]	·
SMILES	HCV inh	HCMV inh	LASV entry inh	FMDV inh	MARV entry inh	Giardia FBPA inh
CC(CCN1CCc2nc(-c3ccccc3)c(-c3ccccc3)cc2C1)=NO[C@H](C)CN1CCCCc2nc(C)c(C)cc21	·	·	·	·	25%[14.2 µM]	·
Cc1cc(C)c(NS(=O)(=O)c2ccc(-c3cnc(C4CC4)o3)cc2)c(C)c1	·	-92*	?	-8%	·	·
CCCCNC(=O)c1cccc(NC(=O)c2nsc3ccccc23)c1	·	65	-7%[46.1 µM]	25%	·	·
CCCCOC(=O)c1ccc(NC(=O)Cc2coc3ccc(C(C)C)cc23)cc1	·	-11	1%[46.1 µM]	-26%	?	·
COc1ccc(-c2cc3nc(C)cc(N4CCN(C(=O)c5ccoc5)CC4)n3n2)cc1	·	-18	·	-19%	·	·
Cn1c(=O)c2cc(NC(=O)NCCc3cccs3)ccc2n1Cc1ccccc1	·	-77*	·	14%	·	·
COc1ccc(NC(=O)Nc2ccc(Cc3ccncc3)cc2)cc1OC	?	-14	-7%	22µM*	-1%[46.1 µM]	3%
CCC(=O)N1CCc2cc(S(=O)(=O)NCCC(=O)Nc3ccc(C)cc3)ccc21	·	-3	17%[46.1 µM]	2%	15%[46.1 µM]	·
Nc1ccc(N=Nc2ccccc2)c(N)n1	2%[8.37 µM]	-102*	?	13%	-7%	-18%
CCC(O)(CC)C(=O)NN(C(=O)CCl)c1ccccc1	-13%	-94*	-27%	?	?	4%
CCCCNC(=S)Nc1ccc(F)cc1	4%	-21	4%	28%	-23%	3%
CCCCC[C@H](O)/C=C/[C@H]1CCC(=O)[C@@H]1CCCCCCC(=O)N1CCCCC1CO (some centres undefined)	-26%	-74*	?	?	?	9%
COc1ccccc1-c1nnc(C2CCN(C(=O)c3cccc(Cl)c3)CC2)o1	·	-92*	-19%[46.1 µM]	-12%	-23%[46.1 µM]	·
Cc1ccc(S(=O)(=O)CCC(O)c2ccc(Cl)cc2)cc1 (centres undefined)	10%	-102*	·	-17%	·	-7%
COc1ccc(C(=O)NC2CCCCCC2)cc1S(=O)(=O)N1CCCc2ccccc21	?	-62*	7.1µM*	19%	?	0%
CC(=O)Nc1ccc(C2NC(C(=O)O)CCC2C)cc1 (centres undefined)	·	·	·	·	·	3%[12.9 µM]
Cc1sc(NC(=O)Cn2c(=O)oc3ccccc32)nc1-c1ccc(Cl)cc1	?	-61*	2%	-8%	-9%	2%
CCCCS(=O)(=O)/C=C\C=C/S(=O)(=O)CCCC	2.5µM*	·	11µM*	?	?	9%
C(=C\c1nc(N2CCCC2)c2ccccc2n1)/c1ccccc1	?	-72*	?	?	7.1µM*	18%
S=C(NCc1ccc2c(c1)OCO2)Nc1ccc(-c2nc3ccccc3[nH]2)cc1	?	-61*	-12%	?	?	-4%
Cc1cc(C)n(-c2nc(NC(C)C)nc(NC(C)C)n2)n1	?	11	?	0%	?	12%
COc1cccc(O)c1CN1CCC(C(=O)Nc2ccc(-c3cccc(C)c3)cc2)CC1	1µM*	-31	?	?	?	2%

From PubChem BioAssay
